# Compounds without any hit were thinned out: in the full panel of roughly 83,000, 20% have a hit.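 96-well plates, one dose, 48 hours. Percent growth reported; active if below 10.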 A number with no mark means an inactive call. The source made the active and inactive calls.
# Tests used:
# Test in all cases: NCI-60 one-dose screen, 48 h (100 = growth as untreated, 0 = no growth, -100 = all killed)
# [1] = system: SR leukemia; conditions: 10 µM
# [2] = system: RPMI-8226 leukemia; conditions: 10 µM
# [3] = system: OVCAR-8 ovarian; conditions: 10 µM
# [4] = system: OVCAR-4 ovarian; conditions: 10 µM
# [5] = system: SK-OV-3 ovarian; conditions: 10 µM
# [6] = system: IGROV1 ovarian; conditions: 10 µM
# [7] = system: OVCAR-3 ovarian; conditions: 10 µM
# [8] = system: HS 578T breast; conditions: 10 µM
# [9] = system: NCI/ADR-RES ovarian; conditions: 10 µM
# [10] = system: T-47D breast; conditions: 10 µM
# [11] = system: BT-549 breast; conditions: 10 µM
# [12] = system: MDA-MB-435 melanoma; conditions: 10 µM
# [13] = system: SW-620 colon; conditions: 10 µM
# [14] = system: MCF7 breast; conditions: 10 µM unless noted
# [15] = system: HCT-116 colon; conditions: 10 µM
# [16] = system: KM12 colon; conditions: 10 µM
# [17] = system: HCC-2998 colon; conditions: 10 µM
# [18] = system: OVCAR-5 ovarian; conditions: 10 µM
SMILES,growth [1],growth [2],growth [3],growth [4],growth [5],growth [6],growth [7],growth [8],growth [9],growth [10],growth [11],growth [12],growth [13],growth [14],growth [15],growth [16],growth [17],growth [18]
O=[N+]([O-])c1ccccc1N=Nc1ccc(O)cc1O,93%,109%,104%,99.5%,101%,92.9%,122%,131%,118%,104%,101%,120%,116%,94.7%,100%,110%,–,–
S=c1[nH]ccn1-c1ccccc1Cl,101%,95.6%,105%,103%,111%,108%,98.2%,142%,115%,107%,117%,108%,111%,99.5%,107%,104%,113%,–
O=C(c1ccc(O)cc1)c1ccc(O)cc1,88.7%,107%,99.9%,–,114%,108%,111%,107%,110%,113%,122%,105%,113%,113%,95%,100%,105%,–
COC(=O)C(O)c1ccccc1 (centres undefined),108%,111%,108%,113%,105%,123%,–,125%,110%,107%,109%,107%,111%,99.3%,97.7%,106%,104%,–
COc1cc(/C=N\Nc2ccccc2)ccc1OC(=O)c1ccccc1,49.6%,54.3%,80.1%,–,–,60.6%,70.5%,87.6%,51.2%,36.1%,91%,44.5%,69.8%,56.4%,71.3%,8.69% (active),74.9%,64.4%
COC(=O)c1ccccc1N(C)C,78.2%,100%,105%,101%,95.7%,106%,106%,105%,101%,93.5%,103%,108%,107%,97.1%,98.4%,107%,113%,–
COc1ccc(-c2cc3c(nn2)-c2ccccc2C3=O)cc1,-21.8% (active),27.2%,-9.96% (active),-26.1% (active),102%,61.6%,-49.3% (active),103%,60.9%,77.5%,89.7%,10.4%,4.15% (active),16.2%,32%,37.1%,34.5%,–
O=C(O)[C@@H]1[C@H]2C[C@H]3c4[nH]c5ccccc5c4CCN3C[C@@H]2CC[C@@H]1O,115%,111%,87.6%,103%,115%,114%,111%,102%,112%,114%,–,113%,100%,103%,92.6%,113%,135%,–
N#CCCN(CCCN1CCOCC1)CN1C(=O)c2ccccc2C1=O,71.8%,108%,111%,–,–,102%,–,113%,–,96%,128%,108%,114%,95.8%,109%,112%,101%,106%
CCCCC1C(=O)N(c2ccccc2)N(c2ccccc2)C1=O,103%,96.6%,103%,117%,105%,–,–,114%,103%,109%,98.8%,108%,106%,115%,102%,109%,109%,–
c1ccc(Sc2ccccc2)cc1,82.9%,99.7%,102%,111%,104%,117%,106%,115%,112%,99.6%,100%,99.6%,107%,97.6%,110%,102%,105%,–
O=[N+]([O-])c1cccc2nsnc12,99.8%,104%,93.4%,114%,–,–,107%,101%,110%,103%,106%,111%,104%,93.5%,99.1%,–,111%,–
CCCCCCCCOC(=O)c1ccccn1,125%,101%,103%,104%,95.2%,103%,110%,106%,98.8%,96.4%,94.5%,116%,98.3%,96.2%,94.2%,103%,–,–
Nc1ccc(C(=O)c2ccc(N)c(Br)c2)cc1Br,26.1%,30.5%,26.4%,49.1%,8.33% (active),32.8%,–,-14.8% (active),0.17% (active),43.5%,56.4%,-3.36% (active),21.2%,13.2%,14.8%,–,14.1%,–
O=C1OC[C@H]2[C@H](c3ccc(O)c(O)c3)c3cc(O)c(O)cc3C[C@H]12,330%,167%,127%,110%,135%,–,–,111%,-28.4% (active),131%,134%,121%,107%,121%,103%,112%,–,–
CCCC(=O)Nc1ccc2c(c1)CN1C(=O)c3ccccc3C1=N2,103%,106%,98.2%,107%,110%,111%,102%,119%,99.5%,101%,107%,106%,105%,96%,102%,–,85.4%,–
CN(C)Cc1cc(C(C)(C)CC(C)(C)C)ccc1O,87.7%,95.7%,106%,86.5%,94.5%,85.7%,88.4%,106%,91.5%,86.4%,100%,107%,109%,95.4%,89.3%,104%,96.5%,–
CC(CC(=O)c1ccccc1)c1ccccc1 (centres undefined),101%,104%,102%,109%,127%,101%,116%,118%,118%,104%,107%,99.8%,102%,105%,106%,113%,–,–
CC(=O)Oc1ccc(Br)cc1C(=O)O,99.1%,99.5%,104%,104%,98.2%,–,111%,–,–,97.6%,97.7%,104%,107%,94.3%,95.4%,115%,100%,–
O=C(c1ccc(Cl)cc1)c1ccccc1Cl,95.9%,82.8%,89.6%,97%,96.3%,87.9%,118%,–,–,74.7%,91.7%,106%,121%,95.7%,87.9%,119%,92.6%,–

SMILES,growth [1],growth [2],growth [3],growth [4],growth [5],growth [6],growth [7],growth [8],growth [9],growth [10],growth [11],growth [12],growth [13],growth [14],growth [15],growth [16],growth [17],growth [18]
CCc1nc(N)nc(N)c1-c1ccc(Cl)cc1,57.3%,102%,47.7%,78.4%,84%,–,116%,103%,56.4%,100%,67.7%,35%,27.2%,67.8%,25.4%,82.5%,75.9%,–
C#Cc1cccc(NC(=O)c2ccc(Cl)cc2Cl)c1,115%,78.1%,105%,95.5%,95.5%,115%,109%,108%,104%,95.2%,111%,103%,91.9%,90.3%,93.2%,115%,113%,–
OC(c1ccccn1)C(O)c1ccccn1 (centres undefined),98.7%,108%,102%,107%,103%,97.9%,113%,111%,111%,109%,106%,115%,109%,101%,106%,109%,–,–
CCC/C=C(\C)C(C)(C#N)C(=O)OCC (centres undefined),100%,95.1%,101%,107%,111%,107%,124%,–,110%,112%,116%,96.3%,109%,97.1%,120%,110%,118%,–
CC1(C)N=C(N)N=C(N)N1c1cccc(Br)c1,49.4%,43.9%,33.1%,49.7%,44.3%,54.9%,52.8%,–,–,80.9%,46.7%,26.3%,36.6%,23.6%,22.9%,40.6%,23.4%,–
O=C(CCl)Nc1ccc2c(c1)C(=O)c1ccc(NC(=O)CCl)cc1C2=O,-27.1% (active),-40.3% (active),-23% (active),-43% (active),-9.68% (active),-62.1% (active),-93.2% (active),6.19% (active),-53.8% (active),-48.7% (active),-91% (active),-71.6% (active),-61.7% (active),-60.7% (active),-79.8% (active),-72.2% (active),-77.8% (active),–
Nc1ccc(CC(=O)O)c(N)c1,95.2%,104%,106%,98.6%,93%,106%,97.2%,96.7%,96.5%,117%,105%,97.6%,100%,99.3%,103%,93.5%,104%,–
O=c1cc(-c2ccccc2)nc2cc(-c3ccco3)[nH]n12,13.1%,71.6%,101%,91.5%,90.3%,70.5%,93.7%,89.2%,98.9%,65.4%,98.3%,41.8%,81.7%,28%,90.3%,69.5%,91.7%,–
CC(=O)c1ccc(C(C)(C)C)cc1,90.6%,95.5%,98.3%,93.5%,101%,96.7%,103%,–,–,98.2%,102%,106%,110%,94.5%,97.5%,102%,96.2%,–
CC(=O)c1c[nH]c2ccccc12,91.4%,110%,98.6%,99.8%,108%,101%,120%,104%,107%,97.6%,104%,97.5%,105%,100%,97.8%,120%,108%,–
CCOC(=O)C(O)C(O)C(=O)OCC (centres undefined),104%,–,105%,110%,108%,115%,107%,103%,108%,98%,107%,108%,101%,107%,103%,102%,111%,100%
CO[C@H]1C[C@@H]2CC[C@@H](C)[C@@](O)(O2)C(=O)C(=O)N2CCCC[C@H]2C(=O)O[C@H]([C@H](C)C[C@@H]2CC[C@@H](O)[C@H](OC)C2)CC(=O)[C@H](C)C=C(C)[C@@H](O)[C@@H](OC)C(=O)[C@H](C)C[C@H](C)/C=C/C=C/C=C1C,23.7%,23.8%,–,33.3%,45.1%,11.9%,55.1%,–,-10.4% (active),19.4%,15.6%,49%,58%,23.8%,31.1%,60.9%,146%,-6.29% (active)
CC(C)OC(=O)c1cc(NC(=S)OC(C)C)ccc1Cl,70.2%,83.3%,–,99.1%,95.1%,89.9%,93.9%,-29% (active),25.8%,58.3%,180%,97%,91.4%,95.1%,72.2%,59.5%,160%,67.2%
Cc1c(C(=O)O)c(=O)n(-c2ccccc2)n1C,123%,107%,103%,–,107%,117%,–,–,101%,98.8%,114%,107%,–,112%,113%,120%,106%,–
COc1ccc(C)cc1OC,99%,–,102%,104%,108%,99.8%,102%,114%,101%,107%,114%,108%,107%,102%,105%,105%,100%,114%
C/C=C/CC(C)C(O)C1C(=O)NC(CC)C(=O)N(C)CC(=O)N(C)C(CC(C)C)C(=O)NC(C(C)C)C(=O)N(C)C(CC(C)C)C(=O)NC(C)C(=O)NC(C)C(=O)N(C)C(CC(C)C)C(=O)N(C)C(CC(C)C)C(=O)N(C)C(C(C)C)C(=O)N1C (centres undefined),-0.0306% (active),–,38.1%,29.9%,40.4%,43.9%,17.4%,45.8%,31.9%,23.2%,-14.4% (active),-6.76% (active),31.3%,18.7%,8.61% (active),17.7%,1.86% (active),32%
CC(=O)OCCO,107%,–,101%,100%,113%,113%,110%,115%,110%,109%,109%,107%,107%,96.9%,103%,108%,111%,102%
O=C(O)CCC(NC(=O)OCc1ccccc1)C(=O)O (centres undefined),97.5%,107%,–,106%,82.4%,–,103%,107%,107%,98.5%,119%,104%,101%,93%,111%,105%,99.7%,105%
O=C1c2ccccc2C(=O)c2c1ccc(C(=O)O)c2[N+](=O)[O-],76.1%,–,100%,96%,108%,105%,115%,82.5%,103%,105%,95.5%,118%,102%,89.9%,104%,101%,106%,102%
